# Data: paper PMC13541613, “GHT-SELEX demonstrates unexpectedly high intrinsic sequence specificity and complex DNA binding of many human transcription factors”
# Biological target: ZNF721 DBD2 (Homo sapiens, UniProt Q8TF20-2 395-923)
# Experiment: HT-SELEX; 20 mM HEPES pH 7, 140 mM KCl, 5 mM NaCl, 1 mM K2HPO4, 2 mM MgSO4, 100 uM EGTA, ZnSO4, 0.1% Tween20; room temperature, 1 h; high values mean tight binding
# Settings: protein: ivt; tags: eGFP (N-terminal); dsDNA, one strand shown
# Method in brief: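 In HEPES/KCl low-stringency buffer with Tween20, a bead-immobilised tagged transcription factor (full-length or DNA-binding-domain fragment, from HEK293 lysate or cell-free extract) was incubated with a randomized 40-base DNA library for 1 h at room temperature. DNA retained after washing was heat-eluted, amplified by PCR over successive cycles and Illumina-sequenced, giving ~3 million 60 bp reads per sample. The reported binding signal, a relative k-mer count in those selected reads, rises with tighter binding.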
# Chain of ZNF721 DBD2 (Q8TF20 383-911): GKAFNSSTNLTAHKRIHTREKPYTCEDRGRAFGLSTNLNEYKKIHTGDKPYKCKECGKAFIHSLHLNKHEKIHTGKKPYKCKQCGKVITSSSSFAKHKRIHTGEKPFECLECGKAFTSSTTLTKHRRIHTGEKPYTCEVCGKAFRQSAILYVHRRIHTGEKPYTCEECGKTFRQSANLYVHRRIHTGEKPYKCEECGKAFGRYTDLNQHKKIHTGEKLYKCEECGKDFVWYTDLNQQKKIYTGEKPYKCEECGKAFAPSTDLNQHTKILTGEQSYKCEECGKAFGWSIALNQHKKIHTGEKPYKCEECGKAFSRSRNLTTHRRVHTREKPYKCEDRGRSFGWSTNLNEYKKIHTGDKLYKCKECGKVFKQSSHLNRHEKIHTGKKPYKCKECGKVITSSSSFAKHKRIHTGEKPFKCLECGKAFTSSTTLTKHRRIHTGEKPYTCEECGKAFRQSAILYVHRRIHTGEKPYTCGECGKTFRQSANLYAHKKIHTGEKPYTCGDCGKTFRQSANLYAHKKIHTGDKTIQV
row,Sequence,binding signal [relative 10-mer count]
1,CCCGACCCCA,0.0012
2,ACCCCCACCA,0.00503
3,GCACCACCCC,0.00815
4,CCCCTCTCCC,0.00204
5,GGGGGGGGGA,0.00192
6,ACCCCATCCC,0.0024
7,CTGCCCACCC,0.00216
8,CCACCACCGC,0.00503
9,CCCCCACCCG,0.00384
10,CCACCCCGAC,0.0024
11,AAAACAAGCA,0.0831
12,AGCATACCCA,0.366
13,CACCCCAACC,0.00407
14,CCTCCCCCTC,0.00467
15,AACCCCACCC,0.00156
16,CTCCCCCCCA,0.00587
17,AGCGTACCCA,0.162
18,CCGCCCCCCA,0.00252
19,ACCCCGACCC,0.0012
20,CCAACCCCCA,0.00168

row,Sequence,binding signal [relative 10-mer count]
1,AAAAGCATAC,0.039
2,CCCCCCCCTC,0.00324
3,AAAAGCAGTC,0.105
4,ACACCACCCC,0.00276
5,AAAAAAAAGA,0.0612
6,AAAAAAGCGG,0.0279
7,CAGCGTATCC,0.648
8,CACCTCCCCA,0.00348
9,AGGTGGGTGG,0.00443
10,CCACTCCCCC,0.00144
11,AGGGTATCCA,0.224
12,ACCACCCGCC,0.00312
13,GCATACCCAA,0.192
14,CCCAACCCAC,0.00515
15,AAAAGCAGTA,0.117
16,CCACCCAACC,0.00551
17,CCCACCACCC,0.00635
18,CACCCCATCC,0.00575
19,ACGCTTCATA,0.00108
20,GAAAAAAACA,0.165
